# Test results from PubChem BioAssay (NCATS).
# Values without a mark were called inactive. Records with an inconclusive call do not appear. Active and inactive are the calls of the source. Unless noted, calls come from the whole dose curve; as a rule, active = well fitted curve in the direction sought with a large enough effect; inconclusive = small, poorly fitted or top-dose-only effect, or another doubt; inactive = no such curve, though single readings can be large; an effect the other way counts as inactive or inconclusive.
# Legend:
# [1] = Stat Signaling Pathway (AID 446; active = well fitted curve in either direction with a large enough effect, not every such curve was filed as active)
# How it was run: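 IL-6/STAT signaling read in ME-180 cells via an SIE beta-lactamase reporter. Stimulus was 40 pM IL-6 (its AC50) for 5 hrs, so both activation and inhibition register.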
# [2] = Confirmation and Secondary Assay for Modulators of Hemoglobin Beta Chain Splicing at IVS2 654 locus (AID 910)
# How it was run: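 HeLa cells stably expressing EGFP interrupted by β-globin IVS2-654 intron, seeded overnight in Opti-MEM/2% FCS, then treated 2 days at 37 °C. Restored splicing read as total peak GFP intensity per well by laser scanning cytometry (488 nm excitation, 500–520 nm emission); 500 nM antisense PNA as control.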
# [3] = Confirmation and Secondary Assay for Modulators of Hemoglobin Beta Chain Splicing at IVS2 705 locus (AID 930)
# How it was run: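 HeLa IVS2-705 EGFP reporter cells, 500/well, compound 2 d at 37C; correct splicing yields fluorescent EGFP. Control: 500 nM antisense PNA. Read-out: total peak GFP intensity.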
# [4] = qHTS Assay for Lipid Storage Modulators (AID 1519; calls by dose curve); details: Drosophila S3 cells, BODIPY lipid droplet/cell ratio, laser cytometry; at 25.7 µM (top of the series); cells loaded with oleic acid
# How it was run: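 Cells seeded at 5,000 per well were treated with compounds over a concentration series and loaded with oleic acid (400 uM, as added). Lipid droplet fluorescence (488 nm excitation, 500-530 nm channel) was read by laser-scanning cytometry and normalized to 20 uM Triacsin C.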
# [5] = tested on: Zika virus NS2B-NS3 protease (linked construct); assay: Primary screen NINDS Rhodamine qHTS for Zika virus inhibitors (AID 1347160)
# How it was run: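 Percent inhibition, normalized to uninhibited and enzyme-free controls, is fitted to a 4-parameter Hill equation. Fluorescence change comes from a 15-min cleavage of 1.5 microM bis-peptide Rhodamine110 substrate by 25 nM linked NS2B-NS3 at room temperature.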
# [6] = HPAF-II Cancer Cell Toxicity qHTS against the NCATS CANVASS Library (AID 1347346)
# How it was run: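 HPAF-II cells at 1000 cells/well were treated with an 11-point concentration series for 72 hours at 37 degrees C. Viability read by CellTiter-Glo luminescence.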
# [7] = Panc-1005 Cancer Cell Toxicity qHTS against the NCATS CANVASS Library (AID 1347349)
# How it was run: (§1)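 In this cytotoxicity screen, 1000 cells per well rested 4 hours, then received compound (11 concentrations) for a 72-hour incubation; an ATP-dependent luminescent signal (CellTiter-Glo) was the endpoint.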
# [8] = SW1088 Cancer Cell Toxicity qHTS against the NCATS CANVASS Library (AID 1347350)
# How it was run: as §1
# [9] = COV-362 Cancer Cell Toxicity qHTS against the NCATS CANVASS Library (AID 1347352)
# How it was run: (§2)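 Cells at 1000/well were given compound 4 h after plating in an 11-point series. Viability was read by CellTiter-Glo luminescence after 72 h at 37 degrees C.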
# [10] = A2780 Cisplatin Sensitive Ovarian Cancer Cell Toxicity qHTS against the NCATS CANVASS Library (AID 1347353)
# How it was run: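 A2780 cells, 750/well, settled 4 h at 37 °C, then treated with an 11-point compound series for 72 h. Viability was read as ATPLite luminescence after 10 min at room temperature, with bortezomib as control.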
# [11] = UWB1.289-WTBRCA1 Cancer Cell Toxicity qHTS against the NCATS CANVASS Library (AID 1347354)
# How it was run: as §2
# [12] = HPAF-II 24hr Apoptosis Induction qHTS against the NCATS CANVASS Library (AID 1347356)
# How it was run: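 HPAF-II cells (500/well) exposed to compounds in 11-point series for 24 h at 37 degrees C; caspase-3/7 activity read by Caspase-Glo luminescence after 15 min at room temperature. Doxorubicin titration as control.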
# [13] = HEK293 18hr Apoptosis Induction qHTS against the NCATS CANVASS Library (AID 1347357)
# How it was run: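 Natural products applied to HEK293 for 18 hr; Caspase-Glo 3/7 readout.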
# [14] = HEK293 24hr Apoptosis Induction qHTS against the NCATS CANVASS Library (AID 1347359)
# How it was run: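 HEK293 cells, 500 per well, exposed to an 11-point compound series for 24 hours at 37 degrees C. Caspase 3/7 activity read by Caspase-Glo luminescence (DEVD substrate) after 15 min at room temperature.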
# [15] = target: Luciferin 4-monooxygenase (Photinus pyralis) (UniProt P08659); assay: Firefly luciferase counterscreen qHTS: Assay Interference Panel against the NCATS CANVASS Library (AID 1347363)
# Chain of Luciferin 4-monooxygenase (Photinus pyralis) (P08659 whole entry, looked up): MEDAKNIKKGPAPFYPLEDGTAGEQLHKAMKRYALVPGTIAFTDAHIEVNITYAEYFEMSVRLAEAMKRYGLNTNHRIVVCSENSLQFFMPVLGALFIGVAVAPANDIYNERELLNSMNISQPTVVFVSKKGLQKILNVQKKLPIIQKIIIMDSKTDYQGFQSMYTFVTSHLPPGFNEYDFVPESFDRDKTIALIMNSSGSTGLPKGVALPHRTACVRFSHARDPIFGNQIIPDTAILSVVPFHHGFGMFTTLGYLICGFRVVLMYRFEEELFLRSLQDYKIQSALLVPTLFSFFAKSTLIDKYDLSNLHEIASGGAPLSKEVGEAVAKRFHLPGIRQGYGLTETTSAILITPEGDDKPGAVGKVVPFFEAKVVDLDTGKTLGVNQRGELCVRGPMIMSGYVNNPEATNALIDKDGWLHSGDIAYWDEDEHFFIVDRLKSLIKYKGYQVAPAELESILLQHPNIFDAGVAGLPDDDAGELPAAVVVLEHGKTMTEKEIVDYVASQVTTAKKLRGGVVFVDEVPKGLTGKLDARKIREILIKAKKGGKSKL
# How it was run: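 Purified P. pyralis luciferase (0.04 ug/mL, 4x reagent) added to Tris-acetate buffer with 0.013 mM D-luciferin, 0.013 mM ATP and 13.3 mM Mg-acetate; compounds preincubated 15 min, then luminescence read after 5 min, RT.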
# [16] = SDT Cancer Cell Toxicity qHTS against the NCATS CANVASS Library (AID 1347365)
# How it was run: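 SDT dog glioma cells (500/well) exposed to an 11-point compound series for 72 hr at 37C, 5% CO2. Cytotoxicity read as ATP content by CellTiterGlo luminescence; bortezomib titration as control.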
# [17] = KB-3-1 Cancer Cell Toxicity qHTS against the NCATS CANVASS Library (AID 1347366)
# How it was run: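 Cytotoxicity toward KB-3-1 cells (500/well, DMEM + 10% FBS) was scored by CellTiter-Glo luminescence following 72 hr exposure at 37C, with bortezomib titrated as control.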
# [18] = G06 Cancer Cell Toxicity qHTS against the NCATS CANVASS Library (AID 1347368)
# How it was run: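 G06 dog glioma cells, 500 per well, exposed 72 hr at 37C, 5% CO2 to compounds in an 11-point series. Cytotoxicity read as ATP content by CellTiterGlo luminescence.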
# [19] = MCF7 Cancer Cell Toxicity qHTS against the NCATS CANVASS Library (AID 1347369)
# How it was run: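 This 72 hr qHTS scored MCF7 viability by CellTiterGlo luminescence, with 500 cells/well; bortezomib titration ran as control.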
# [20] = qHTS for ATAD5 Antagonist screened against the NCATS CANVASS Library (AID 1347370)
# How it was run: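 HEK293T cells with stably integrated ATAD5-luciferase reporter, 2000/well, 5 h attachment; compounds plus 10 µM 5-fluorouridine, 16 h at 37 °C. Luciferase luminescence read, with CellTiter-Fluor viability read first.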
# [21] = target: Nuclear receptor subfamily 1 group I member 3 (Homo sapiens) (UniProt Q14994); assay: qHTS for Constitutive Androstane Receptor (CAR) Antagonist screened against the NCATS CANVASS Library (AID 1347372)
# Chain of Nuclear receptor subfamily 1 group I member 3 (Homo sapiens) (Q14994 whole entry, looked up): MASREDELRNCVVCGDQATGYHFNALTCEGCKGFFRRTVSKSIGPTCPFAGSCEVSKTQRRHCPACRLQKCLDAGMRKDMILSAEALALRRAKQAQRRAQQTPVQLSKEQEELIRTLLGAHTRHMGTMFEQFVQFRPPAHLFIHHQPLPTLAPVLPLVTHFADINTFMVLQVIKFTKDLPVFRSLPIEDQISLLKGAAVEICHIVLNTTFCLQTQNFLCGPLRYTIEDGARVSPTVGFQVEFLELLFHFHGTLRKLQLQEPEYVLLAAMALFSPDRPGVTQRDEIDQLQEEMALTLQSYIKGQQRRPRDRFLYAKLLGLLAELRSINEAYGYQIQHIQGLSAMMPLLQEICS
# How it was run: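 HepG2 cells stably carrying hCAR and CYP2B6-2.2kb luciferase reporter, 2500 cells/well, compound with 50 nM CITCO agonist for 24hr at 37C. ONE-Glo luminescence measured CAR activity; CellTiter-Fluor read viability.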
# [22] = target: Nuclear receptor subfamily 1 group I member 3 (Homo sapiens) (UniProt Q14994); assay: qHTS for Constitutive Androstane Receptor (CAR) Agonist screened against the NCATS CANVASS Library (AID 1347373)
# How it was run: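 HepG2 cells stably carrying hCAR and a CYP2B6-2.2kb luciferase reporter, treated 24hr at 37C with compounds plus 1.5uM PK11195; activation by ONE-Glo luminescence, viability by CellTiter-Fluor.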
# [23] = qHTS for Hypoxia signaling pathway (HIF-1) antagonists against the NCATS CANVASS Library (AID 1347374)
# How it was run: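 HRE-bla ME-180 cells in medium with 0.5% dialyzed FBS received compounds (11-point series) plus CoCl2 (60 uM addition stock) for 17 hrs at 37C. Beta-lactamase activity read with CCF4 (405 nm ex, 460/530 nm em); CellTiter-Glo viability measured in same wells.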
# [24] = qHTS for Inflammasome Signaling Inhibitors: IL-1-beta AlphaLISA screen against the NCATS CANVASS Library (AID 1347379)
# How it was run: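 THP-1 cells pretreated 1 hr with compound (up to 57.5 uM final), then stimulated with LPS (250 ng/mL final) and ATP (1.25 mM final). Secreted IL-1B measured by AlphaLISA after 16 hr; glyburide as positive control.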
# [25] = qHTS for Antimalaria activity screened against the NCATS CANVASS Library (AID 1347380)
# How it was run: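 Red blood cells infected with P. falciparum Dd2 (2.5% hematocrit final, 0.3% parasitemia) were exposed to compounds in an 11-point qHTS series for 72 hr at 37C under 5% O2 and 5% CO2. Lysis buffer with SYBR Green was then added for 18 hr, and fluorescence was read at 485/535 nm.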
# [26] = Inflammasome Signaling qHTS Counterscreen: IL-1-beta AlphaLISA counterscreen against the NCATS CANVASS Library (AID 1347381)
# How it was run: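 Cell-free interference check: compounds added to medium spiked with 4 pg purified IL-1β. Anti-IL-1β acceptor beads (6 ug/mL) with 0.6 nM biotinylated antibody added for 1 h at RT, then streptavidin donor beads (24 ug/mL) for 30 min in the dark. AlphaLISA read at 680/615 nm.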
# [27] = Cytotoxicity qHTS for assessment of Hepg2 cells membrane integrity screened against the NCATS CANVASS Library (AID 1347387)
# How it was run: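 HepG2 cells (2000/well) attached overnight, then exposed 5 hr at 37C to compounds in an 11-point series (0.59 nM - 46 uM final). LDH release from damaged membranes read fluorometrically (CytoTox-ONE; 560/590 nm) after 10 min at room temperature.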
# [28] = qHTS for Activators of p53 Stress Response Pathway screened against the NCATS CANVASS Library (AID 1347388)
# How it was run: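 p53RE-bla HCT-116 cells (4000/well) were pre-incubated for 5 h, then treated with compound (11 points) for 16 h at 37C. After 2 h with CCF4, the 460/530 nm ratio gave reporter activation; CellTiter-Glo measured viability.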
# [29] = qHTS assay for small molecule disruptors of mitochondrial membrane potential screened against the NCATS CANVASS Library (AID 1347389)
# How it was run: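 HepG2 cells (2,000/well) plated overnight, then exposed to compounds in 11-point qHTS series for 1 h at 37C before 30 min Mito-MPS dye; depolarization read as fall in red aggregate (590 nm) to green monomer (535 nm) fluorescence.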
# [30] = Secretion counterscreen for inhibitors of the SERCaMP assay screened against the NCATS CANVASS Library (AID 1347390)
# How it was run: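 Natural products are titrated in an 11-point series up to 77 uM onto SH-SY5Y-GLuc STOP cells for 20 h. Secreted reporter activity is measured as coelenterazine-driven luminescence, with Brefeldin A on each plate.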
# [31] = qHTS for activators of dead-cell proteases activity screened against the NCATS CANVASS Library (AID 1347392)
# How it was run: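 HepG2 cells, 2000/well, attached 18 h at 37C, then exposed to compounds (11-point qHTS) for 5 h. Dead-cell protease release read as luminescence from cell-impermeant AAF-aminoluciferin substrate after 15 min at room temperature.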
# [32] = qHTS for inhibitors of Wild type Zika virus screened against the NCATS CANVASS Library (AID 1347396)
# How it was run: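 Using ATP-based luminescence (CellTiter Glo), this screen scores rescue of Vero 766 cells from wild-type Zika killing at 72 h post-infection. Compounds are tested in a concentration series.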
# [33] = qHTS for inhibitors of Rabies Virus screened against the NCATS CANVASS Library (AID 1347402; calls by dose curve)
# [34] = Primary qHTS for inhibitors of nuclear receptor binding SET domain protein 2 (NSD2) in an isogenic RCH-ACV NSD2 p.E1099K mutant (9B) (AID 1645876)
compound,measurement,setting,value
COc1ccc2c(c1)[nH]c1c(C)nccc12,outcome,[1],inactive
same,Potency,[2],inactive
same,outcome,[3],inactive
same,"activity change, negative = inhibition",[4],-4.61%
same,Potency,[5],inactive
same,Potency,[6],27.3 µM (active)
same,Potency,[7],30.6 µM (active)
same,Potency,[8],inactive
same,Potency,[9],38.6 µM (active)
same,Potency,[10],19.1 µM (active)
same,Potency,[11],inactive
same,outcome,[12],inactive
same,Potency,[13],inactive
same,Potency,[14],inactive
same,outcome,[15],inactive
same,Potency,[16],24.1 µM (active)
same,Potency,[17],42.9 µM (active)
same,Potency,[18],24.1 µM (active)
same,Potency,[19],34 µM (active)
same,Potency,[20],2.41 µM (active)
same,Potency,[21],inactive
same,outcome,[22],inactive
same,Potency,[23],17.2 µM (active)
same,Potency,[24],31.4 µM (active)
same,Potency,[25],0.0054 µM (active)
same,outcome,[26],inactive
same,outcome,[27],inactive
same,Potency,[28],21.5 µM (active)
same,Potency,[29],inactive
same,Potency,[30],62.7 µM (active)
same,Potency,[31],inactive
same,Potency,[32],inactive
same,outcome,[33],inactive
same,Potency,[34],16.4 µM (active)
